# Measured values published in the supplement of paper PMC10849652.
# The full data set covers some 8,800 targets. This sample favours those with a hit. About 0.5% of all pairs of compound and target were hits. A number with no mark means an inactive call.
# Assays:
# Experiment in all cases: log2 fold change, soluble protein after heating vs DMSO (PISA); higher = thermal stabilisation; K562 lysate, 10 uM; active = over 0.2 and 3.5 SD of the protein, either way, in both replicates (recomputed)
# nilotinib = compound: Cc1cn(-c2cc(NC(=O)c3ccc(C)c(Nc4nccc(-c5cccnc5)n4)c3)cc(C(F)(F)F)c2)cn1 [nilotinib]
# Outline: (§1)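 Soluble protein was defined as the supernatant remaining after 21,000xg for 90 min, following pooling of heated aliquots and adjustment to 0.5% NP-40 at 4°C. Before that, crude K562 extract at 1 mg/mL protein in PBS pH 7.4 with 1 mM MgCl2 was treated with 10 μM compound for 30 min and heated for 3 min across 48°C-58°C. Quantification used TMTpro 16plex LC-MS/MS with channel sums equalised, and values are log-two fold changes in thermal stability relative to solvent controls from duplicates.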
# [1] = compound: Cc1nc(Nc2n[nH]c3c2CN(C(=O)N[C@H](CN(C)C)c2ccccc2)C3(C)C)c2sccc2n1
# Outline: as §1
# dasatinib = compound: Cc1nc(Nc2ncc(C(=O)Nc3c(C)cccc3Cl)s2)cc(N2CCN(CCO)CC2)n1 [dasatinib]
# Outline: as §1
# [2] = compound: Cc1ncc(-c2ccnc(Nc3ccc(S(C)(=O)=O)cc3)n2)n1C(C)C
# Outline: as §1
# [3] = compound: Cn1cc(-c2ccc3c(c2)CCN3C(=O)Cc2cccc(C(F)(F)F)c2)c2c(N)ncnc21
# Outline: as §1
# quisinostat = compound: Cn1cc(CNCC2CCN(c3ncc(C(=O)NO)cn3)CC2)c2ccccc21 [quisinostat]
# Outline: as §1
# tipifarnib = compound: Cn1cncc1[C@@](N)(c1ccc(Cl)cc1)c1ccc2c(c1)c(-c1cccc(Cl)c1)cc(=O)n2C [tipifarnib]
# Outline: as §1
# [4] = compound: NC(=O)Nc1cc(-c2cccc(F)c2)sc1C(=O)N[C@H]1CCCNC1
# Outline: as §1
# [5] = compound: NC(=O)c1cnc(N[C@@H]2CCCC[C@@H]2N)nc1Nc1cccc(-n2nccn2)c1
# Outline: as §1
# [6] = compound: NC1(c2ccc(-c3nc4ccn5c(=O)[nH]nc5c4cc3-c3ccccc3)cc2)CCC1
# Outline: as §1
# [7] = compound: NCC(=O)Nc1ccc(-n2nc(C(F)(F)F)cc2-c2ccc3c(ccc4ccccc43)c2)cc1
# Outline: as §1
# vorinostat = compound: O=C(CCCCCCC(=O)Nc1ccccc1)NO [vorinostat]
# Outline: as §1
# silmitasertib = compound: O=C(O)c1ccc2c(c1)nc(Nc1cccc(Cl)c1)c1ccncc12 [silmitasertib]
# Outline: as §1
# [8] = compound: O=C1NC(=O)C(c2cnc3ccccn23)=C1c1cn2c3c(cc(F)cc13)CN(C(=O)N1CCCCC1)CC2
# Outline: as §1
# entospletinib = compound: c1cn2cc(-c3ccc4cn[nH]c4c3)nc(Nc3ccc(N4CCOCC4)cc3)c2n1 [entospletinib]
# Outline: as §1
# Sequence of UniProt P09429 (P09429 whole entry, looked up): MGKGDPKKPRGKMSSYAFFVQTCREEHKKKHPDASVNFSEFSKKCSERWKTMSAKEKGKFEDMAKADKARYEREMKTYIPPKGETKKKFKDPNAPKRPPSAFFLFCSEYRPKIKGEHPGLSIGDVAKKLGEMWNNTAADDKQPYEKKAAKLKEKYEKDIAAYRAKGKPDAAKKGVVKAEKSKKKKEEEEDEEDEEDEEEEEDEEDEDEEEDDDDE
# Sequence of UniProt Q6AI08 (Q6AI08 whole entry, looked up): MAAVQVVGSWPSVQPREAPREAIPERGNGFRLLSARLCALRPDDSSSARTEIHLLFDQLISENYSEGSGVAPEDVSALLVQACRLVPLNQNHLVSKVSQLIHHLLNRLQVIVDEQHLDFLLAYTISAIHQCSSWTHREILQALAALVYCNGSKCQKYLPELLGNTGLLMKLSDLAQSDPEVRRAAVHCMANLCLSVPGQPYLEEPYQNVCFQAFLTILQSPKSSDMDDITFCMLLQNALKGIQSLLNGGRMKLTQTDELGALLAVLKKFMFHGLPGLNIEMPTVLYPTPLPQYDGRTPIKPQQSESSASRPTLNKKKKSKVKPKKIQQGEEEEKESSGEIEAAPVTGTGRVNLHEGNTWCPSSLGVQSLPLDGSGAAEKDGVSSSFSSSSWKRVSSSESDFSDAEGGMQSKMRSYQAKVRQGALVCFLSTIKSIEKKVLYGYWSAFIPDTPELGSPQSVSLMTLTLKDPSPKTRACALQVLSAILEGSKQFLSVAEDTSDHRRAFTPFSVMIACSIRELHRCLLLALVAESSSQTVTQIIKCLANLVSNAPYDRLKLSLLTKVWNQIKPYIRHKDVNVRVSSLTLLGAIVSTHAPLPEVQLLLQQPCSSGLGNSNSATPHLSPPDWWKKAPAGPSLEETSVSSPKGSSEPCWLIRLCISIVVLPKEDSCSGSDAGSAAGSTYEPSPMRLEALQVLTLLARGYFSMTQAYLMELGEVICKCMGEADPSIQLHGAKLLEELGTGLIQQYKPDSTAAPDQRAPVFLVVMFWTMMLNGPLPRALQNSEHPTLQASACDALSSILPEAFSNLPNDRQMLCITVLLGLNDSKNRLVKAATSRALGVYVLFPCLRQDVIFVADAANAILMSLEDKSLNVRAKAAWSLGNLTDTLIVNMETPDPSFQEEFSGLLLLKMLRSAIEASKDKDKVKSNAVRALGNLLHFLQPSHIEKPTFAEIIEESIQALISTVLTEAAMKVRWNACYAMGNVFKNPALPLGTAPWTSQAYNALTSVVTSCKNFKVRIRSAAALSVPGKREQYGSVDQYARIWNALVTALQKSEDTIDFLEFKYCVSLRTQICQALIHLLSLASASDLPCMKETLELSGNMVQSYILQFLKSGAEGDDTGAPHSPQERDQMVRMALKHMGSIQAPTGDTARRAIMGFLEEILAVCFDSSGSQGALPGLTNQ
# Sequence of UniProt Q96AB3 (Q96AB3 whole entry, looked up): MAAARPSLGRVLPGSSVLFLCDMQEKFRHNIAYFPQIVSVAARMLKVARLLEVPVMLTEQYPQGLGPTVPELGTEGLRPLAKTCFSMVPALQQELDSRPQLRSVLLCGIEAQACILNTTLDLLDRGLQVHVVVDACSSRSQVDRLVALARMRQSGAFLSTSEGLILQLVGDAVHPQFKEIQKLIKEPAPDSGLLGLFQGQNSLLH
# Sequence of UniProt Q14527 (Q14527 whole entry, looked up): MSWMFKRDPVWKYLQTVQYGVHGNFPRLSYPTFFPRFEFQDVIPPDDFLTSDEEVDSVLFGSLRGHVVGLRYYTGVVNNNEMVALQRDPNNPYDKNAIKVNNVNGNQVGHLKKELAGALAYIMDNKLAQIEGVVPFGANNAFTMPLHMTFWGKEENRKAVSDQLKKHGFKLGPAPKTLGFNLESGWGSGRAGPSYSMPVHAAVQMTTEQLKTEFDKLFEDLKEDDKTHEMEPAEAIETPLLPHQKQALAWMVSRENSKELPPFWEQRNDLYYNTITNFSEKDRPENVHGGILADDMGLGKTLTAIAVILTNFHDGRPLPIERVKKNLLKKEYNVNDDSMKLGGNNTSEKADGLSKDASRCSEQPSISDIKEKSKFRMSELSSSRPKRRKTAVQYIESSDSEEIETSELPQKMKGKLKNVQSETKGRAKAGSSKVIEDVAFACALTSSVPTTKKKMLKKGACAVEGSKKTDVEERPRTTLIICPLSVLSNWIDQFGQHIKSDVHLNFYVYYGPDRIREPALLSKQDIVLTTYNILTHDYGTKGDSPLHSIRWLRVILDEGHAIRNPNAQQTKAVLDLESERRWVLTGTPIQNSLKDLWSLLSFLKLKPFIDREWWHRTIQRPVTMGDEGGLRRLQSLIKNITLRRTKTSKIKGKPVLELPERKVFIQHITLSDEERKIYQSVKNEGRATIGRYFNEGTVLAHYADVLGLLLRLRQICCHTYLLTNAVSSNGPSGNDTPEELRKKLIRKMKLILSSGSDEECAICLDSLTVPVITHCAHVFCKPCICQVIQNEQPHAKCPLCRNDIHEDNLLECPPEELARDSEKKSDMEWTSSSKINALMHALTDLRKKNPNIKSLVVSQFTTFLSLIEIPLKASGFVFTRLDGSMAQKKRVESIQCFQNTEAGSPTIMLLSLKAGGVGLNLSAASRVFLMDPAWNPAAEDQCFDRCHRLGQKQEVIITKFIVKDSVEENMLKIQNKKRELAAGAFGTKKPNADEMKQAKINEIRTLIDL
# Sequence of UniProt O14979 (O14979 whole entry, looked up): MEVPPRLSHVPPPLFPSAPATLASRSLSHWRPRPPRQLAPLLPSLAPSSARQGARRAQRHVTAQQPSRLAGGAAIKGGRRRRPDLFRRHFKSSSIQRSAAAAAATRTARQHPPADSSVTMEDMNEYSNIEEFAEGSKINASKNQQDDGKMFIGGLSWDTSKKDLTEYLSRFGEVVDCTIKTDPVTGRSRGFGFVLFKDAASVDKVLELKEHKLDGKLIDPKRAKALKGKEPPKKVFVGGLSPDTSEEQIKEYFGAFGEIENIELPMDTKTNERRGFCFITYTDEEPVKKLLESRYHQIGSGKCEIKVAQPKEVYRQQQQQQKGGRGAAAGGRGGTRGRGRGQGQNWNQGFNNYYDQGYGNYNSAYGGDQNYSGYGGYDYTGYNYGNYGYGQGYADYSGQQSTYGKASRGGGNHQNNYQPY
# Sequence of UniProt Q0VDF9 (Q0VDF9 whole entry, looked up): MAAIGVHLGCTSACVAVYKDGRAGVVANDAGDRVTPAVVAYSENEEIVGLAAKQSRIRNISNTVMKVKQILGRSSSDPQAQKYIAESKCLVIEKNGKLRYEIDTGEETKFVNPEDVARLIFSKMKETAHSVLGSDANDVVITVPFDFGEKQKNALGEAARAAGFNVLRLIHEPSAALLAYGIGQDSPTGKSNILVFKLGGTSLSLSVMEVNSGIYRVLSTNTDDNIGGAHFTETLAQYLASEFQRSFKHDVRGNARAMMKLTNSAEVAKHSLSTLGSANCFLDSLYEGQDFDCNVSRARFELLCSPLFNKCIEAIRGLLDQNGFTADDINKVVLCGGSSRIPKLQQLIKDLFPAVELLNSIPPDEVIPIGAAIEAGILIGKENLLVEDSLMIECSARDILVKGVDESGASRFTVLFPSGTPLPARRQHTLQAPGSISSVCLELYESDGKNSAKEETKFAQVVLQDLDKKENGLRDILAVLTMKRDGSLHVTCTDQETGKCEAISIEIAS
# Sequence of UniProt Q9H6K1 (Q9H6K1 whole entry, looked up): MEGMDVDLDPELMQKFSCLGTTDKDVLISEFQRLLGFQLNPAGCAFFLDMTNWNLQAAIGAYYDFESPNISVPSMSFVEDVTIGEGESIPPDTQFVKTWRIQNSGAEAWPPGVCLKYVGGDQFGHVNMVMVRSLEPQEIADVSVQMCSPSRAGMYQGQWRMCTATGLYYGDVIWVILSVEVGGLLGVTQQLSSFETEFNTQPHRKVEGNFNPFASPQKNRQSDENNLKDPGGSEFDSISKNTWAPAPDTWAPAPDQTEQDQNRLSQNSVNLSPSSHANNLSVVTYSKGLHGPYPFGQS
# Sequence of UniProt Q9BUJ2 (Q9BUJ2 whole entry, looked up): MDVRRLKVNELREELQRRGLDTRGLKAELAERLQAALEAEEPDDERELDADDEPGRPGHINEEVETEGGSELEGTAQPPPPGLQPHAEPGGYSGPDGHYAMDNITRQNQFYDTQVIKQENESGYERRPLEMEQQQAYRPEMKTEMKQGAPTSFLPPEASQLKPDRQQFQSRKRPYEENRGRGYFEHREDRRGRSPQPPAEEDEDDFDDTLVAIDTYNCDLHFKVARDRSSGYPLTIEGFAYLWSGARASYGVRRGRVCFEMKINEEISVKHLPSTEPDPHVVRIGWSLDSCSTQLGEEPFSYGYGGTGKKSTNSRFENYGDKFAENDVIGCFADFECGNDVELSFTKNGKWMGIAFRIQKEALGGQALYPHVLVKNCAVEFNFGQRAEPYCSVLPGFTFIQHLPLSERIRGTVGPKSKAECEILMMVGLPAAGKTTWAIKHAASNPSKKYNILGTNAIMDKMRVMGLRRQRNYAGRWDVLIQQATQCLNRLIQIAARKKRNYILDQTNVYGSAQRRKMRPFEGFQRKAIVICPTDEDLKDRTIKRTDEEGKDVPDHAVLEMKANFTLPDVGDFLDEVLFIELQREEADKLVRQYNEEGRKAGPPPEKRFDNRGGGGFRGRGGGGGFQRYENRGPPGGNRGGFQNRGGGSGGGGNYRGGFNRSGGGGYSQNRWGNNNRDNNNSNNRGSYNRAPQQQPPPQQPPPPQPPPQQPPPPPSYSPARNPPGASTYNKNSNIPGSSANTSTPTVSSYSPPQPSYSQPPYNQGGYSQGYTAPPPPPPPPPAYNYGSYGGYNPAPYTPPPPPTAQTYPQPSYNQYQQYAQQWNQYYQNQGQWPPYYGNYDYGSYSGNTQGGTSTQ
# Sequence of UniProt P82970 (P82970 whole entry, looked up): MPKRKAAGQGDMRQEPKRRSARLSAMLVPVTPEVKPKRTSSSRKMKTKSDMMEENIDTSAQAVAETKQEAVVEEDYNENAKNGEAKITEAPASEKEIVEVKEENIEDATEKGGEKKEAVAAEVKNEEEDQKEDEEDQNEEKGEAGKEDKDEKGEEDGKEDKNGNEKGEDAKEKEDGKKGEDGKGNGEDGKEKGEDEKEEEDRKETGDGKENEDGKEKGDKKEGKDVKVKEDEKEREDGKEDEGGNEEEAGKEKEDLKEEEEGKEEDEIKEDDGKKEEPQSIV
Target,log2 fold change (nilotinib),log2 fold change [1],log2 fold change (dasatinib),log2 fold change [2],log2 fold change [3],log2 fold change (quisinostat),log2 fold change (tipifarnib),log2 fold change [4],log2 fold change [5],log2 fold change [6],log2 fold change [7],log2 fold change (vorinostat),log2 fold change (silmitasertib),log2 fold change [8],log2 fold change (entospletinib)
HEATR6 (UniProt Q6AI08),-0.085,0.022,-0.019,0.022,0,-0.008,-0.06,0.055,0.041,0.026,-0.005,-0.466 (active),0.047,-0.026,0
GTF2I (UniProt P78347),0.001,0.002,-0.042,-0.011,0.035,-0.006,-0.008,0.034,0,-0.014,-0.001,-0.287 (active),0.091,-0.005,-0.017
GUSB (UniProt P08236),0.028,-0.067,0.007,-0.026,-0.002,-0.109,-0.066,-0.041,0.001,-0.01,0.021,0.043,0.015,-0.026,-0.029
HNRNPUL1 (UniProt Q9BUJ2),-0.291 (active),0.018,-0.012,0.006,0.01,0.015,0.019,0.045,-0.003,-0.009,-0.02,0.122,0.012,-0.022,-0.02
HSPA14 (UniProt Q0VDF9),-0.032,-0.001,-0.018,0.009,0.034,-0.026,0.021,0.037,0.001,-0.025,-0.022,-0.226 (active),0.035,-0.007,-0.009
IL18R1 (UniProt Q13478),0.02,0.136,0.181,-0.108,0.004,0.067,0.118,0.155,-0.055,0.211,-0.246,0.198,-0.33,0.075,-0.084
ISOC2 (UniProt Q96AB3),0.012,0.022,0.026,0.091,0,-0.053,-0.017,-0.05,-0.045,-0.036,-0.064,0.304 (active),-0.036,0,0.033
GLUL (UniProt P15104),-0.008,-0.012,0.054,-0.026,-0.002,0.071,0.027,-0.032,0.009,-0.003,0.008,0.13,0.006,-0.096,0.116
HLTF (UniProt Q14527),-0.039,0.004,-0.041,-0.051,0.05,0.021,-0.148,0.102,0.055,-0.085,0.046,-0.246 (active),0.101,-0.101,0.017
HMGN5 (UniProt P82970),0.029,0.001,0.03,0.019,-0.003,0.074,0.04,-0.042,-0.027,-0.003,-0.014,0.14,0.002,-0.005,0.002
INTS3 (UniProt Q68E01),-0.007,0.007,-0.05,-0.045,0.005,-0.038,0.09,0.028,-0.002,-0.028,0.049,-0.244 (active),0.015,-0.063,0.009
HS1BP3 (UniProt Q53T59),0.021,-0.016,0.023,-0.007,0,-0.006,0.042,-0.019,0.024,-0.014,0.03,0.139,-0.038,-0.027,-0.033
GSK3B isoform 2 (UniProt P49841),-0.06,0.576,-0.023,0.64 (active),-0.028,-0.084,0.003,0,0.061,-0.039,0.02,0.253,0.421,0.657,0.05
KATNBL1 (UniProt Q9H079),-0.057,-0.143,0.068,-0.159,-0.073,0.035,0.198,0.158,0.017,0.023,0.111,-0.176,-0.02,0.144,0.234
ILRUN (UniProt Q9H6K1),-0.12,-0.038,-0.003,-0.073,0.005,-0.047,-0.012,0.033,0.041,-0.038,0.002,-0.047,0.001,-0.01,-0.013
HMGB1 (UniProt P09429),0.056,-0.002,0.03,0.064,-0.03,0.108,0.026,-0.021,0,-0.011,-0.024,0.083,0.017,0.098,-0.014
GNL3 (UniProt Q9BVP2),0.008,-0.022,-0.005,0.029,-0.003,-0.164,0.013,0.038,0.022,-0.031,0.017,-0.142,0.008,-0.041,0.018
HNRNPDL (UniProt O14979),-0.208,0.036,0.016,-0.018,-0.005,0.074,-0.002,-0.062,-0.008,0.004,-0.032,0.133,-0.01,0.01,0.01
HECTD4 (UniProt J3KPF0),0.014,-0.009,-0.077,-0.007,0.037,-0.145,0.016,0.02,0.011,0.017,0.051,-0.472 (active),-0.003,0.032,0.001
